The panel holds about 83,000 compounds, 20% with a hit somewhere; the sample as a whole holds those more often.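 Treatment: one concentration, 48 hours, 96-well format. Scoring: percent growth, with anything below 10 considered active.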 Active and inactive are the calls of the source.
tested on: HL-60(TB) leukemia; assay: NCI-60 one-dose screen, 48 h (100 = growth as untreated, 0 = no growth, -100 = all killed); settings: 10 µM unless noted

| SMILES | growth |
| --- | --- |
| CNC(=O)c1cc(Oc2ccc3nc(NC(=O)c4ccc5ncccc5c4)sc3c2)ccn1 | 87.8% (inactive) |
| Cc1ncc(-c2ccoc2)c(NC2CCCCCC2)n1 | 96.1% (inactive) |
| CN(C)c1nc(-c2ccco2)n2nc(-c3ccco3)cc2n1 | 97.3% (inactive) |
| CCSc1ccc2c(c1)N(CCCN1CCN(C)CC1)c1ccccc1S2 | 37.1% (inactive) |
| Cc1oc(-c2ccc(Cl)cc2)nc1C1=NN(C(=O)c2ccncc2)C(c2ccccc2)C1 (stereo not given) | 97.7% (inactive) |
| CC1(C)CC(=O)C=C(N)C1 | 71.8% (inactive) |
| COC(=O)/C(=C\c1ccc(OC)cc1)C(=O)N1c2ccccc2Sc2ccccc21 | 16.5% (inactive) |
| COc1cc(C(=O)/C=C/c2cccc(Nc3ccnc4cc(Cl)ccc34)c2)cc(OC)c1OC | 5.47% (active) |
| CC1(C)CC(=O)C2=C(C1)C(c1ccc(Cl)cc1)n1ncc(C#N)c1N2 (stereo not given) | 97.9% (inactive) |
| Nc1ncc(-c2ccc(C(F)(F)F)cc2)c(NC2CCCCCC2)n1 | 16.8% (inactive) |
| O=C(/C=C/c1ccco1)c1ccc(Nc2ccnc3cc(Cl)ccc23)cc1 | 6.28% (active) |
| C=C1C(=O)O[C@H]2[C@H]1CC/C(COC(=O)c1cccc3ccccc13)=C\CC[C@@]1(C)O[C@@H]21 | -47.2% (active) |
| COc1ccc(CCO)cc1 | 64.3% (inactive) |
| O=c1cc(-c2ccc(OCc3ccccc3)cc2)oc2c(I)c(OCc3ccccc3)cc(OCc3ccccc3)c12 | 117% (inactive) |
| Cn1c(C(=O)c2cccc3ccccc23)nc2ccccc21 | 3.94% (active) |
| C=C1C(=O)O[C@H]2[C@H]1CC/C(COC(=O)CCCCCCCCC(=O)OC/C1=C/CC[C@@]3(C)O[C@H]3[C@H]3OC(=O)C(=C)[C@@H]3CC1)=C\CC[C@@]1(C)O[C@@H]21 | -32.8% (active) |
| COc1ccc(/C=C(\C#N)c2ccc(OC)cc2)cc1 | 50.9% (inactive) |
| Nc1c(-c2nc3ccc(Br)cc3c(=O)[nH]2)nnn1-c1ccccc1 | 103% (inactive) |
| O=C1/C(=C/c2cc(F)cc(F)c2)Cc2cc(F)cc(F)c21 | 122% (inactive) |
| CCOC(=O)/C(C#N)=C\c1c[nH]c2ccccc12 | 104% (inactive) |

| SMILES | growth |
| --- | --- |
| O=C(O)/C=C/C(=O)Nc1cccc(Cn2nnc3cc(Cl)c(Cl)cc32)c1 | 112% (inactive) |
| Cl | 107% (inactive) |
| CCOc1ccc(N2C(=O)CCSC2=S)cc1 | 99.7% (inactive) |
| Cc1cc(Cl)nc(N(CCCNc2ccnc3cc(Cl)ccc23)Cc2ccco2)n1 | -35.9% (active) |
| Cc1cc(C)n(Nc2nc3ccccc3[nH]c2=O)c(=O)c1C#N | 102% (inactive) |
| Cc1c(O)cc(-c2cnc(N/N=C\c3ccc(Cl)cc3)s2)c(O)c1C | -3.05% (active) |
| CN1CCN(C(=O)/C=C/c2ccc([N+](=O)[O-])o2)CC1 | 66.2% (inactive) |
| O=C(c1ccc(F)c(Cl)c1)N1c2ccccc2Sc2ccccc21 | 30.8% (inactive) |
| COc1ccc(OC)c2c1CCC1(C2)NC(=O)NC1=O (stereo not given) | 111% (inactive) |
| COc1cc2c(cc1OCCCCCCN1CCN(c3ncnc4ccccc34)CC1)N=CC1CCCN1C2=O (stereo not given) | -43.3% (active) |
| O=C(/C(=C/c1cccc([N+](=O)[O-])c1)c1ccccc1)c1ccccc1 | 10.6% (inactive) |
| CCN(CC)S(=O)(=O)c1ccc(O)c(NC(=O)c2[nH]c(C)c(C(C)=O)c2CCc2ccc(Cl)cc2)c1 | 39.6% (inactive) |
| CCn1c2c(c3ccccc31)SC1c3cccn3CCN1C2=S (stereo not given) | 87.5% (inactive) |
| Cc1cccc(-c2cc(O)c(C(=O)N3CCOCC3)s2)c1 | 24.5% (inactive) |
| O=C(Nc1cccc(-n2cc(-c3ccncc3)c(-c3ccc(Cl)c(O)c3)n2)c1)c1ccc(N2CCOCC2)c(C(F)(F)F)c1 | 51.6% (inactive) |
| CC1(C)[C@@H](O[C@@H]2OC[C@@H](O[C@@H]3O[C@H](CO)[C@@H](O)[C@H](O)[C@H]3O[C@@H]3OC[C@@H](O)[C@H](O)[C@H]3O)[C@H](O)[C@H]2O[C@@H]2O[C@H](CO)[C@@H](O)[C@H](O)[C@H]2O)CC[C@]2(C)[C@H]3CC[C@]45OC[C@@]6(CC[C@](C)(C=O)C[C@H]64)[C@H](O)C[C@@]5(C)[C@]3(C)CC[C@@H]12 | -58.6% (active) |
| CCCOc1ccc(/C=N/Nc2cc(C)nc3ccc(Br)cc23)cc1 | 55.3% (inactive) |
| O=C1/C(=C\c2ccc(Br)cc2)CN(C(=O)c2ccccc2F)C/C1=C\c1ccc(Br)cc1 | 33.6% (inactive) |
| COc1ccc(-c2cc3c4c(nc5ccccc5c4c2)CC(c2cc(OC)c(OC)c(OC)c2)O3)cc1 (stereo not given) | 106% (inactive) |
| CCCCCCCCCCCCSC1=C(Cl)C(=O)C(OC)=C(OC)C1=O | -46.2% (active) |

Reference: PubChem BioAssay (NCI)
